Test results: PubChem BioAssay
The list shows a part of the results. Calls of active or inactive are those of the source.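 The calls were made as follows, unless noted: active = inhibition above a set limit taken from the earlier primary screen (cut at about 63% in these data); inactive = the rest.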

Columns and labels:
[1] = KLF5 expression inhibitors, confirmation, DLD-1 cells, luminescence (AID 1834); conditions: DLD-1 KLF5 promoter firefly luciferase reporter, at 4 µM, active compounds read high;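 also: 0% = DMSO wells and 100% = LY294002 at 200 µM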
[2] = cytotoxicity in rat IEC-6 cells, cytotoxicity control for KLF5 inhibitor project, cell-based, luminescence, triplicate (AID 1905; in the data active = inhibition above about 23%;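 also: cells exposed to compounds for 48 hours before viability read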); conditions: IEC-6 rat intestinal cells, viability luminescence; at 4 µM; active compounds read high
[3] = target: Neuropeptide Y receptor type 2 (Homo sapiens) (UniProt P49146); assay: NPY-Y2 potentiators or agonists, confirmation, cell-based (AID 1539; in the data active = activation above about 33%); conditions: cell-based NPY-Y2 potentiator/agonist assay; at 3.6 µM; active compounds read high
[4] = target: Neuropeptide Y receptor type 1 (Homo sapiens) (UniProt P25929); assay: NPY-Y1 potentiators or agonists, counter-screen for NPY-Y2 potentiator project, cell-based, fluorescence (AID 1651; in the data active = activation above about 45%;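 also: cells stimulated with submaximal NPY then isoproterenol with phosphodiesterase inhibitor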); conditions: Y1 HEK293-CNG cells, membrane potential fluorescence; at 3.6 µM; active compounds read high
[5] = target: Neuropeptide Y receptor type 1 (Homo sapiens) (UniProt P25929); assay: NPY-Y1 direct agonists, selectivity assay for NPY-Y2 potentiator project, cell-based, fluorescence (AID 1702;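 active = activation above the mean of DMSO-only control wells plus 3 SD, cut at about 18% in these data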;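 also: cells stimulated with 1 µM isoproterenol plus the PDE inhibitor Ro 20-1724; 0% = isoproterenol with DMSO and no NPY and 100% = 40 nM NPY; Y1 agonists lower the membrane potential dye signal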); conditions: HEK293 Y1-CNGC, membrane potential fluorescence, agonism; at 3.6 µM; active compounds read high
[6] = CNGC cAMP sensor activity inhibitors, counter-screen for NPY-Y2 potentiator project, cell-based, HEK293-CNG parental, membrane potential fluorescence (AID 1703;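 active = inhibition above the control-well mean plus 3 SD of those wells, cut at about 22% in these data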;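 also: 0% = DMSO with isoproterenol and 100% = DMSO without isoproterenol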); conditions: isoproterenol cAMP, at 3.6 µM, active compounds read high
[7] = target: Neuropeptide Y receptor type 2 (Homo sapiens) (UniProt P49146); assay: NPY-Y2 direct agonists, counter-screen for NPY-Y2 potentiator project, cell-based, fluorescence (AID 1710;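 active = activation above the mean of solvent-only control wells plus 3 SD, cut at about 10% in these data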;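 also: cells stimulated by isoproterenol with no NPY added so direct agonism is tested; 0% = DMSO with isoproterenol alone and 100% = NPY at EC100 plus isoproterenol; agonism lowers probe fluorescence through less cAMP and CNG channel opening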); conditions: HEK293 Y2/CNGC cells, membrane potential fluorescence, agonist mode; at 3.6 µM; active compounds read high
[8] = target: Nuclear receptor coactivator 3 (Homo sapiens) (UniProt Q9Y6Q9); assay: SRC3 coactivator transcriptional activity inhibitors, confirmation, cell-based, luminescence, quadruplicate (AID 588792;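 active = mean inhibition over 43.08%, the solvent-only control mean plus 3 SD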;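 also: 0% = DMSO treated cells and 100% = gossypol at 36 µM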); conditions: HEK293 GAL4-SRC3 luciferase reporter, at 3.6 µM, active compounds read high
[9] = test system: transactivating tegument protein VP16 (Human herpesvirus 1), Gal4-VP16 luciferase reporter; assay: VP16 transactivation inhibitors, counter-screen for SRC3 inhibitor project, cell-based, luminescence, high throughput (AID 588794; in the data active = inhibition above about 30%); conditions: mammalian cells, VP16-driven luciferase reporter luminescence; at 3.6 µM; active compounds read high
[10] = target: Nuclear receptor coactivator 1 (Homo sapiens) (UniProt Q15788); assay: SRC1 coactivator transcriptional activity inhibitors, confirmation, cell-based, luminescence, quadruplicate (AID 588820;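 active = mean inhibition above 46.68%, the untreated control wells mean plus 3 SD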;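 also: 0% = DMSO wells and 100% = gossypol 36 µM treated wells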); conditions: HEK293 GAL4-SRC1 luciferase reporter, at 3.6 µM, active compounds read high
[11] = VP16 transactivation inhibitors, counter-screen for SRC1 inhibitor project, cell-based, luminescence, high throughput (AID 588824; in the data active = inhibition above about 25%); conditions: cell-based VP16 transactivation luciferase luminescence; at 3.6 µM; active compounds read high
[12] = target: Photoreceptor-specific nuclear receptor (Homo sapiens) (UniProt Q9Y5X4); assay: NR2E3 agonist confirmation in cells, cell-based, luminescence, CHO-S two-hybrid (AID 624378;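 active = average inhibition above a cutoff equal to the mean inhibition of all tested compounds plus one SD, cut at about 70% in these data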;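 also: 0% = DMSO in NR2E3 cells and 100% = DMSO in cells lacking NR2E3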); conditions: CHO-S mammalian two-hybrid NR2E3-NCOR, luciferase luminescence; at 3.98 µM; active compounds read high
[13] = GAL4-VP16 reporter modulators, confirmation, counter-screen for NR2E3 agonist project, cell-based, luminescence, CHO-S, high throughput (AID 624379;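 active = mean inhibition above a cutoff equal to the average over all tested compounds plus one standard deviation, cut at about 70% in these data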;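 also: 0% = DMSO with VP16-transfected cells and 100% = DMSO with cells lacking VP16; higher means less reporter light so more repression of VP16 activity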); conditions: CHO-S GAL4-VP16 luciferase reporter, at 3.98 µM, active compounds read high
[14] = StAR promoter reporter inhibitors, counter-screen for LRH-1 inverse agonist project, cell-based, luminescence, high throughput (AID 651611; in the data active = inhibition above about 28%); conditions: StAR promoter luciferase reporter counterscreen, at 3.6 µM, active compounds read high
[15] = target: Nuclear receptor subfamily 5 group A member 2 (Homo sapiens) (UniProt O00482); assay: LRH-1 (NR5A2) inverse agonists, retest, confirmation, cell-based, luminescence (AID 651613; in the data active = inhibition above about 42%;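 also: HEK293T cells co-transfected with LRH-1 and StAR promoter luciferase reporter; 0% = vehicle wells and 100% = parental cells lacking receptor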); conditions: cell-based LRH-1 luciferase reporter, inverse agonism; at 3.6 µM; active compounds read high
[16] = target: Steroidogenic factor 1 (Homo sapiens) (UniProt Q13285); assay: SF1 (NR5A1) inverse agonists, counter-screen for LRH-1 inverse agonist project, cell-based, luminescence, high throughput (AID 651614; in the data active = inhibition above about 44%;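 also: cells cotransfected with StAR promoter reporter and SF1 expression vector; 0% = vehicle on cells with receptor and 100% = vehicle on cells lacking receptor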); conditions: cell-based SF1 luciferase reporter, at 3.6 µM, active compounds read high
[17] = VP16 transactivation reporter inhibitors, counter-screen for LRH-1 inverse agonist project, cell-based, luminescence, high throughput (AID 651615; in the data active = inhibition above about 33%); conditions: Gal4-VP16 luciferase reporter cells, at 3.6 µM, active compounds read high
[18] = test system: transactivating tegument protein VP16 (Human herpesvirus 1); assay: VP16 transactivation reporter inhibitors, counter-screen for SRC2 inhibitor project, cell-based, luminescence, single concentration (AID 652007; in the data active = inhibition above about 36%); conditions: cell-based VP16 transactivation luciferase reporter, at 8.9 µM, active compounds read high
[19] = target: Nuclear receptor coactivator 2 (Homo sapiens) (UniProt Q15596); assay: SRC2 coactivator transcriptional activity inhibitors, confirmation, cell-based, luminescence, HEK293, triplicate (AID 652008;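 active = mean inhibition above 46.5%, the solvent-only control mean plus 3 SD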;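 also: 0% = DMSO-treated cells and 100% = Gossypol at 36 µM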); conditions: HEK293 GAL4-SRC2 luciferase reporter, at 8.9 µM, active compounds read high
[20] = Gal4-VP16 luciferase reporter inhibitors, counter-screen for COUP-TFII antagonist project, cell-based, luminescence, HEK293 (AID 687007; in the data active = inhibition above about 13%); conditions: at 8.5 µM, active compounds read high
[21] = target: COUP transcription factor 2 (Homo sapiens) (UniProt P24468); assay: NR2F2 transcriptional activity inhibitors, confirmation, cell-based, luciferase reporter, HEK293, triplicate (AID 687008;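 active = mean inhibition over three repeats above a set limit taken from the earlier primary screen, cut at about 38% in these data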;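 also: 100% = cells given the luciferase reporter alone without the COUP-TF2 vector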); conditions: HEK293 NGFI-A luciferase reporter, luminescence; at 8.5 µM; active compounds read high
COUP transcription factor 2 (Homo sapiens), sequence (P24468 whole entry, looked up): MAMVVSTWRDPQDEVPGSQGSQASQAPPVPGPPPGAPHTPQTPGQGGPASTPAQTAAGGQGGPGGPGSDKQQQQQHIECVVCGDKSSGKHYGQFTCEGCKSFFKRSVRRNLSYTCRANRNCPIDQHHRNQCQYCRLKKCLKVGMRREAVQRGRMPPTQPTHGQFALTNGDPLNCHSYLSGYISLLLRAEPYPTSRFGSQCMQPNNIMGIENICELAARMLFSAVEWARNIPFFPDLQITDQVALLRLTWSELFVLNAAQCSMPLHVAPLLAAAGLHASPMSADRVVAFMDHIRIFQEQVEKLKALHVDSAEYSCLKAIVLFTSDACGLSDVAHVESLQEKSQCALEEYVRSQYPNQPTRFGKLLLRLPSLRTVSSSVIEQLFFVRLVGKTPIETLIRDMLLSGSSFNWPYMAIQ

Neuropeptide Y receptor type 1 (Homo sapiens), sequence (P25929 whole entry, looked up): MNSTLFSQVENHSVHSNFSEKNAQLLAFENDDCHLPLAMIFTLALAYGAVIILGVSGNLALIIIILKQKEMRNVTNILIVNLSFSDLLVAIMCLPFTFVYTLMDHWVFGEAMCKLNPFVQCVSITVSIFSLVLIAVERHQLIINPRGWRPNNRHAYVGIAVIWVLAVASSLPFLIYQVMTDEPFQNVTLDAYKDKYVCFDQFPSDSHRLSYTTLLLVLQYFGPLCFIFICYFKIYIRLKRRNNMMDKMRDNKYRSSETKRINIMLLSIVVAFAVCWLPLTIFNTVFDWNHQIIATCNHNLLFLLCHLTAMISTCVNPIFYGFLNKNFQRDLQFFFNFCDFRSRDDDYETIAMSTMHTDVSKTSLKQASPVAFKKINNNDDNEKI
Neuropeptide Y receptor type 2 (Homo sapiens), sequence (P49146 whole entry, looked up): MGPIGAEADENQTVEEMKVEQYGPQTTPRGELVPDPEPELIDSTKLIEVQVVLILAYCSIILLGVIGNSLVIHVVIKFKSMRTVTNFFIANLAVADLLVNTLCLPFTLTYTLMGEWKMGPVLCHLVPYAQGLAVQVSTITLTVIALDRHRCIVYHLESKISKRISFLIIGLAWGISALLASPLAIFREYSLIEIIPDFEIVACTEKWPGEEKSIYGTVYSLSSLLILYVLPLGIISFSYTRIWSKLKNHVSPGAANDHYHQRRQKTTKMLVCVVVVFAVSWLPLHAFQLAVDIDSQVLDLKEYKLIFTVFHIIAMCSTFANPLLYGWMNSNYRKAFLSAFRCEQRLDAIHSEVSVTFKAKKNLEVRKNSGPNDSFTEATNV
Nuclear receptor subfamily 5 group A member 2 (Homo sapiens), sequence (O00482 whole entry, looked up): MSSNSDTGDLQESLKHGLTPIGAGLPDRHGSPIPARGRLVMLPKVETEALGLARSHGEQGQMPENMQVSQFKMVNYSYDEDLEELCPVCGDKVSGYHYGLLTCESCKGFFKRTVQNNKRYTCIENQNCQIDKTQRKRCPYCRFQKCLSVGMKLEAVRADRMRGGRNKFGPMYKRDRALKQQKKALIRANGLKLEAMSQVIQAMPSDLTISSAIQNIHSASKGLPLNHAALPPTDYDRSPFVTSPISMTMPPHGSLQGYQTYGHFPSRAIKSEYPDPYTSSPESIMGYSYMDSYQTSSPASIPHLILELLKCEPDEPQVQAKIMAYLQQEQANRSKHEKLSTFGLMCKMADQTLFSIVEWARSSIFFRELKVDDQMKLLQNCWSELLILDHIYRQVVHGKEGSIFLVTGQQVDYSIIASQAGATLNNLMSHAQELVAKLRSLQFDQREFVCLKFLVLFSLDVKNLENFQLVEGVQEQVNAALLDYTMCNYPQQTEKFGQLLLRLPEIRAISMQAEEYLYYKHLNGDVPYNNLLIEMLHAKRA
Photoreceptor-specific nuclear receptor (Homo sapiens), sequence (Q9Y5X4 whole entry, looked up, the tested form may be a part): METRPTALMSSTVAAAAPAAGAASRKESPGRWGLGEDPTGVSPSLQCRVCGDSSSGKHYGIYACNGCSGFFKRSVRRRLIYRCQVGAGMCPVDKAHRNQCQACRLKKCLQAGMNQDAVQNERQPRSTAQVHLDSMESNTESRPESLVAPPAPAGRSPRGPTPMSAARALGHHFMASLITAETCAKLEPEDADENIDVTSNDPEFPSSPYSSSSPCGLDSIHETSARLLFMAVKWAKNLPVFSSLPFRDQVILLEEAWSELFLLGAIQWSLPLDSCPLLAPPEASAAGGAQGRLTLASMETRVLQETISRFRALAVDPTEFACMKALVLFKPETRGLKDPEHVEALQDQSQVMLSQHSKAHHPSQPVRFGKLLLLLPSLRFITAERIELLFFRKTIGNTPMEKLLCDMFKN
Steroidogenic factor 1 (Homo sapiens), sequence (Q13285 whole entry, looked up, the tested form may be a part): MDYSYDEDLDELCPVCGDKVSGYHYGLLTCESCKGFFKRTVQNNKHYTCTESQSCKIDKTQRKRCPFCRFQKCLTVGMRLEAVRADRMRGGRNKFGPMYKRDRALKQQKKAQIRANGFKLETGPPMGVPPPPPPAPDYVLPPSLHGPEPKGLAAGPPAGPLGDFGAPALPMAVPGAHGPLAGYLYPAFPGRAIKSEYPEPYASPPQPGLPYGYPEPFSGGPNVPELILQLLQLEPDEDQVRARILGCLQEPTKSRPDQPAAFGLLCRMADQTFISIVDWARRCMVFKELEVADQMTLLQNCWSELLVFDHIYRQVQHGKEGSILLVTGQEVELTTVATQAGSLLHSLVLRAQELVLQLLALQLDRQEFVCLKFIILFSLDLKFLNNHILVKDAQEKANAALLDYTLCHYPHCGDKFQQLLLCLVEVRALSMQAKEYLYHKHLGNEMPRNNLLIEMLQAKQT
Nuclear receptor coactivator 2 (Homo sapiens), sequence (Q15596 whole entry, looked up, the tested form may be a part): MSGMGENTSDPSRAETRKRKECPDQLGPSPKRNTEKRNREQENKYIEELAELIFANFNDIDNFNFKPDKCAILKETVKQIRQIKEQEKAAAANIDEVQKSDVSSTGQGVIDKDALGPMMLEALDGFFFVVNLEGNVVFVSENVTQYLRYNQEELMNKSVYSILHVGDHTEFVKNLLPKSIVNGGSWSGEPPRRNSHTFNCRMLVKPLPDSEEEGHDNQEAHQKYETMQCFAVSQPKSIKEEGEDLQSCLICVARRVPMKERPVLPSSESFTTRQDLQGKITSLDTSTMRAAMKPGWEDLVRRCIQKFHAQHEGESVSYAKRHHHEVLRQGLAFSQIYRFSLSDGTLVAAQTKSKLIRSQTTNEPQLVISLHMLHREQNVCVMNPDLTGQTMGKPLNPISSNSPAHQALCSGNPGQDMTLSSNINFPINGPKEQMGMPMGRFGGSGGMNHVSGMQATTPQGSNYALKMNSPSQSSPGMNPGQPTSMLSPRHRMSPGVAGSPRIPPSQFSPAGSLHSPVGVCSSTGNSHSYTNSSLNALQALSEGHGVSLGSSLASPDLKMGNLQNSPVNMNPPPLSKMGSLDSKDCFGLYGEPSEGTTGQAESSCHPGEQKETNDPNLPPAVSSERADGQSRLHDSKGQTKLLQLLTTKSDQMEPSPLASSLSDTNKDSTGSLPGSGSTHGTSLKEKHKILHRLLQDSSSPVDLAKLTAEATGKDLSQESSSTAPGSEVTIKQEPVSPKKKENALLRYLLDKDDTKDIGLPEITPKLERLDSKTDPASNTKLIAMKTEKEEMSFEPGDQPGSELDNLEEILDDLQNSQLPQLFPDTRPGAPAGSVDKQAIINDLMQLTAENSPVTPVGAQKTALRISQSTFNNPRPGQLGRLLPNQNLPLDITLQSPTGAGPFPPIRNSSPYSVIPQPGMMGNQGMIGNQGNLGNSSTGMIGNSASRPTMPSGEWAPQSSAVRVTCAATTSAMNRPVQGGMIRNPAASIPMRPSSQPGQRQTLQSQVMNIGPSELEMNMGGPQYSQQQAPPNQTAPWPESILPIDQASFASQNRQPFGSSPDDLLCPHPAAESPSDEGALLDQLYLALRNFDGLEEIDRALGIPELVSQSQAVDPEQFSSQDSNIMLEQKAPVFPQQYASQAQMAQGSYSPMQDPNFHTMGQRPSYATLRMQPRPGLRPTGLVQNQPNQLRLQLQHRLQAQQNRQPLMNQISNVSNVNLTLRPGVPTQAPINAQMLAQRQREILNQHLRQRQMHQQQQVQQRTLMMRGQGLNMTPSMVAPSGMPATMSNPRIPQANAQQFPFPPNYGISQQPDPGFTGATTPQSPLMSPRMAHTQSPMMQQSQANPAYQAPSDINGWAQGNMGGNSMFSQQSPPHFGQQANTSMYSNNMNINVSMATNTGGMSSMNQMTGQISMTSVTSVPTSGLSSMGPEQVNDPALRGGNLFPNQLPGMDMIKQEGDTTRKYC

COc1ccc(Nc2cc(C)nc(-n3nc(C)cc3C)n2)cc1
active: inhibition [1] 78.8% | inhibition [2] 60.9%

CCOc1ccccc1NC(=O)Cn1nnc(C(=O)NCc2cccs2)c1N
active: inhibition [1] 83.1% | inhibition [2] 58.1%

O=C(NCc1ccccc1)c1ccc(S(=O)(=O)Nc2cccc(C(F)(F)F)c2)cc1
active: activation [7] 19.8%
inactive: activation [3] 10.8% | activation [4] 17% | activation [5] 12% | inhibition [6] 16.6%

CN(c1ccc2nc3ccccc3c(=O)n2n1)C1CCCCC1
inactive: inhibition [2] 9.18% | inhibition [10] -5.95% | inhibition [11] 23.2% | inhibition [12] 43.9% | inhibition [13] 10.8% | inhibition [15] 14.8% | inhibition [17] 18%
active: inhibition [1] 72.9% | inhibition [8] 59.8% | inhibition [9] 48.9% | inhibition [14] 59.8% | inhibition [16] 57.6% | inhibition [18] 50.9% | inhibition [19] 86% | inhibition [20] 64.8% | inhibition [21] 87.9%

O=c1cc(-c2ccccc2)[nH]c2cc(F)ccc12
active: inhibition [1] 77.9% | inhibition [2] 59.3%

CC(Nc1ccccc1)c1cccnc1 (stereo not drawn)
active: activation [7] 17.8%
inactive: activation [3] 2.4% | activation [4] -7.91% | activation [5] -5.76% | inhibition [6] 2.7%

COc1ccccc1N1CCN(C(=O)c2cc(=O)c3cc(C)cc(C)c3o2)CC1
active: inhibition [1] 87.3% | inhibition [2] 58.2%

Cn1nccc1C(=O)NC1CCCc2c1cnn2-c1ccc(F)cc1F (stereo not drawn)
active: inhibition [12] 96.4% | inhibition [13] 86.3% | inhibition [15] 62.8% | inhibition [16] 67.1% | inhibition [17] 57.1% | inhibition [21] 62.2%
inactive: inhibition [1] 24.7% | inhibition [2] 13.8% | inhibition [14] 20.2% | inhibition [20] -3.41%

O=C1NC(c2ccc(-c3ccccc3[N+](=O)[O-])o2)C(C(=O)c2ccc(Cl)cc2)C(O)(C(F)(F)F)N1 (stereo not drawn)
inactive: activation [3] 28.1% | activation [4] 38.7%
active: activation [5] 30.5% | inhibition [6] 31.2% | activation [7] 32.6%

CCOc1cc(C(=O)N2CCc3cc(OC)c(OC)cc3C2)ccc1OC(F)F
active: inhibition [1] 85.3% | inhibition [2] 59.4%
inactive: inhibition [18] -28% | inhibition [19] 14.7%
